Measurements reported in PubChem BioAssay AID1159580 (chemical genetic matrix, 2015).
Several values for one entry are separate records, joined by “and”; a condition that tells them apart may be missing. Equal entries are not always repeated. Among all 5,500 compounds or so, about 2,000 (36%) were called active. Another 18% or so got no clear call; they are omitted. No stated cut-off is given here; in the data, active means normalized growth mostly below about 0.91 (no sharp cut-off); inconclusive means no clear call, values can overlap the other calls; inactive means mostly above about 0.92. The list shows a part of the results.

Assay: chemical genetic growth profiling, strain panel (AID 1159580);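 further: tested at 20 µM; growth read once vehicle control cultures reached saturation at 30 °C; 1 = growth at the plate median or of vehicle wells; lower values mean less growth of the strain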
Details: S. cerevisiae deletion strains, growth OD

Measured: normalized growth

CC1(C)CC[C@]2(C(=O)O)CC[C@]3(C)C(=CCC4[C@@]5(C)CC[C@H](O)[C@@](C)(CO)C5CC[C@]43C)C2C1 (stereo partly drawn)
active: locus YGL086W, strain mad1, active compounds read low 1.24 [resistant] | locus YKL085W, strain MDH1 (second series), active compounds read low 1.16 [resistant] | locus YKL085W, strain MDH1, active compounds read low 1.16 [resistant] | locus YLL041C, strain sdh2, active compounds read low 1.12 [resistant]
inactive: locus YAL021C, strain ccr4, active compounds read low 1 | locus YAL026C, strain drs2, active compounds read low 1.02 | locus YAL030W, strain snc1, active compounds read low 1.02 | locus YBL061C, strain skt5, active compounds read low 1.01 | locus YBR009C, strain hhf1, active compounds read low 1.02 | locus YBR021W, strain FUR4, active compounds read low 1.11 | locus YBR023C, strain chs3, active compounds read low 1.02 | locus YBR171W, strain sec66, active compounds read low 1.04 | locus YBR229C, strain ROT2, active compounds read low 1.02 | locus YBR231C, strain swc5, active compounds read low 1.02 | locus YBR279W, strain paf1, active compounds read low 1.02 | locus YCL011C, strain gbp2, active compounds read low 1.03 | locus YCL016C, strain dcc1, active compounds read low 1.03 | locus YCL029C, strain bik1, active compounds read low 0.977 | locus YCL061C, strain MRC1, active compounds read low 1.02 | locus YCL069W, strain vba3, active compounds read low 1.03 | locus YCR088W, strain abp1, active compounds read low 1.02 | locus YDL005C, strain med2, active compounds read low 1.04 | locus YDL035C, strain GPR1, active compounds read low 1.04 | locus YDL040C, strain nat1, active compounds read low 1.05 | locus YDL074C, strain BRE1, active compounds read low 0.981 | locus YDL101C, strain DUN1, active compounds read low 1.02 | locus YDL134C, strain PPH21, active compounds read low 1.1 | locus YDL185W, strain tfp1, active compounds read low 0.946 | locus YDL192W, strain arf1, active compounds read low 0.99 | locus YDR001C, strain nth1, active compounds read low 1.02 | locus YDR069C, strain doa4, active compounds read low 1.03 | locus YDR101C, strain arx1, active compounds read low 1.01 | locus YDR137W, strain rgp1, active compounds read low 1.04 | locus YDR159W, strain sac3, active compounds read low 1.04 | locus YDR162C, strain NBP2, active compounds read low 1.07 | locus YDR195W, strain ref2 1.08 | locus YDR297W, strain sur2, active compounds read low 1.03 | locus YDR318W, strain mcm21, active compounds read low 0.999 | locus YDR334W, strain swr1, active compounds read low 1.03 | locus YDR335W, strain msn5, active compounds read low 1.02 | locus YDR388W, active compounds read low 0.994 | locus YDR392W, strain spt3, active compounds read low 1.01 | locus YDR502C, strain sam2, active compounds read low 0.999 | locus YEL003W, strain gim4, active compounds read low 1.02 | locus YEL037C, strain rad23, active compounds read low 1.02 | locus YEL061C, strain CIN8 (second series), active compounds read low 1.02 | locus YEL061C, strain CIN8, active compounds read low 1 | locus YER015W, strain faa2, active compounds read low 1.02 | locus YER016W, strain bim1, active compounds read low 1.03 | locus YER110C, active compounds read low 0.987 | locus YER111C, strain swi4, active compounds read low 1.02 | locus YER155C, strain BEM2 (second series), active compounds read low 1.03 | locus YER155C, strain BEM2, active compounds read low 1.01 | locus YER167W, strain BCK2, active compounds read low 1.02 | locus YFR010W, strain ubp6, active compounds read low 1.02 | locus YGL078C, strain dbp3, active compounds read low 0.994 | locus YGL167C, strain pmr1, active compounds read low 1.03 | locus YGL173C, strain kem1, active compounds read low 1.03 | locus YGL227W, strain vid30, active compounds read low 1.03 | locus YGL240W, strain doc1, active compounds read low 1.01 | locus YGL248W, strain PDE1, active compounds read low 1.03 | locus YGL253W, strain hxk2, active compounds read low 1.02 | locus YGR078C, strain PAC10, active compounds read low 1.03 | locus YGR135W, strain pre9, active compounds read low 1.01 | locus YGR229C, strain SMI1, active compounds read low 1.02 | locus YGR252W, strain gcn5, active compounds read low 1.02 | locus YHR013C, strain ard1, active compounds read low 1.06 | locus YHR027C, strain rpn1, active compounds read low 1.02 | locus YHR030C, strain SLT2, active compounds read low 0.989 and 1.03 | locus YHR079C, strain IRE1 (second series), active compounds read low 0.999 | locus YHR079C, strain IRE1, active compounds read low 1.02 | locus YHR094C, strain hxt1, active compounds read low 1 | locus YHR129C, strain ARP1, active compounds read low 1 | locus YHR142W, strain chs7, active compounds read low 1.03 | locus YHR200W, strain rpn10, active compounds read low 1.01 | locus YIL066C, strain RNR3, active compounds read low 1.03 | locus YIL073C, strain SPO22, active compounds read low 1 | locus YIL125W, strain kgd1, active compounds read low 0.99 | locus YIR030C, strain dcg1, active compounds read low 1.04 | locus YJL092W, strain hpr5, active compounds read low 1.03 | locus YJL095W, strain BCK1 (second series), active compounds read low 1.02 | locus YJL095W, strain BCK1, active compounds read low 1.04 and 0.98 | locus YJL115W, strain asf1, active compounds read low 1.03 | locus YJL129C, strain trk1, active compounds read low 1.02 | locus YJL134W, strain LCB3, active compounds read low 0.995 | locus YJL154C, strain vps35, active compounds read low 1.02 | locus YJL164C, strain tpk1, active compounds read low 1.05 | locus YJL166W, strain qcr8, active compounds read low 1.02 | locus YJL168C, strain set2, active compounds read low 0.998 | locus YJL187C, strain SWE1 (second series), active compounds read low 1.02 | locus YJL187C, strain SWE1, active compounds read low 1.04 | locus YJR043C, strain POL32, active compounds read low 1.03 | locus YJR066W, strain TOR1, active compounds read low 0.977 | locus YKL160W, strain elf1, active compounds read low 1.02 | locus YKL190W, strain CNB1, active compounds read low 1.02 | locus YKR001C, strain vps1, active compounds read low 0.996 | locus YKR026C, strain gcn3, active compounds read low 1.03 | locus YKR091W, strain srl3, active compounds read low 1.03 | locus YLL001W, strain dnm1, active compounds read low 1.02 | locus YLL026W, active compounds read low 1.02 | locus YLR027C, strain aat2, active compounds read low 1.02 | locus YLR039C, strain RIC1, active compounds read low 1.04 | locus YLR058C, strain SHM2, active compounds read low 1.01 | locus YLR102C, strain apc9, active compounds read low 0.991 | locus YLR113W, strain HOG1, active compounds read low 0.929 | locus YLR221C, strain rsa3, active compounds read low 1.02 | locus YLR258W, strain gsy2, active compounds read low 1.02 | locus YLR262C, strain YPT6 (second series), active compounds read low 1.03 | locus YLR262C, strain YPT6, active compounds read low 1.09 | locus YLR268W, strain sec22, active compounds read low 1.01 | locus YLR320W, strain mms22, active compounds read low 1.03 | locus YLR330W, strain CHS5, active compounds read low 0.994 | locus YLR342W, strain FKS1 (second series), active compounds read low 1.05 | locus YLR342W, strain FKS1, active compounds read low 1.03 | locus YLR357W, strain rsc2, active compounds read low 1.01 | locus YLR370C, strain arc18, active compounds read low 1.02 | locus YLR371W, strain rom2, active compounds read low 0.958 | locus YLR384C, strain iki3, active compounds read low 1.01 | locus YLR418C, strain cdc73, active compounds read low 1.02 | locus YML016C, strain PPZ1, active compounds read low 1.01 | locus YML032C, strain rad52, active compounds read low 0.998 | locus YML120C, strain ndi1, active compounds read low 1.02 | locus YML124C, strain tub3, active compounds read low 0.996 | locus YMR058W, strain fet3, active compounds read low 1.03 | locus YMR078C, strain ctf18, active compounds read low 0.991 | locus YMR125W, strain sto1, active compounds read low 1.03 | locus YMR129W, active compounds read low 1.02 | locus YMR205C, strain PFK2, active compounds read low 1.03 | locus YMR223W, strain ubp8, active compounds read low 1 | locus YMR231W, strain pep5, active compounds read low 1.01 | locus YMR307W, strain GAS1, active compounds read low 0.931 | locus YNL067W, strain RPL9B, active compounds read low 1.04 | locus YNL071W, strain lat1, active compounds read low 1.02 | locus YNL128W, strain TEP1, active compounds read low 0.996 | locus YNL183C, strain NPR1, active compounds read low 0.878 | locus YNL209W, strain ssb2, active compounds read low 1.01 | locus YNL233W, strain BNI4, active compounds read low 1.03 | locus YNL248C, strain rpa49, active compounds read low 1.02 | locus YNL250W, strain rad50, active compounds read low 0.991 | locus YNL271C, strain bni1, active compounds read low 0.983 | locus YNL298W, strain CLA4, active compounds read low 0.992 | locus YNL307C, strain MCK1, active compounds read low 1.01 | locus YNL322C, strain KRE1 (second series), active compounds read low 1.02 | locus YNR049C, strain mso1, active compounds read low 1.02 | locus YNR052C, strain pop2, active compounds read low 0.997 | locus YOL012C, strain htz1 0.926 | locus YOL147C, strain pex11, active compounds read low 1 | locus YOR001W, strain rrp6, active compounds read low 1.01 | locus YOR061W, strain CKA2, active compounds read low 0.998 | locus YOR069W, strain VPS5, active compounds read low 1.01 | locus YOR070C, strain gyp1, active compounds read low 1 | locus YOR080W, strain dia2, active compounds read low 1.03 | locus YOR083W, strain WHI5, active compounds read low 1.02 | locus YOR106W, strain vam3, active compounds read low 1.04 | locus YOR136W, strain idh2, active compounds read low 0.999 | locus YOR144C, strain elg1, active compounds read low 1 | locus YOR184W, strain ser1, active compounds read low 1.01 | locus YOR231W, strain MKK1, active compounds read low 1.02 | locus YOR265W, strain rbl2, active compounds read low 1.01 | locus YOR270C, strain vph1, active compounds read low 1.05 | locus YOR290C, strain snf2, active compounds read low 1.03 | locus YOR316C, strain cot1, active compounds read low 0.989 | locus YPL051W, strain arl3, active compounds read low 1.01 | locus YPL078C, strain atp4, active compounds read low 1.02 | locus YPL106C, strain sse1, active compounds read low 1.04 | locus YPL240C, strain hsp82, active compounds read low 1.02 | locus YPL241C, strain CIN2, active compounds read low 0.999 | locus YPL256C, strain CLN2, active compounds read low 1.01 | locus YPR119W, strain clb2, active compounds read low 0.999 | locus YPR141C, strain kar3, active compounds read low 0.986 | locus YPR163C, strain tif3, active compounds read low 1 | locus YPR167C, strain met16, active compounds read low 0.996 | strain wtn01, active compounds read low 0.997
